Laboratory results: PubChem BioAssay AID504660 (National Center for Advancing Translational Sciences (NCATS), 2011)
Several values for one entry are separate records, joined by “and”; a condition that tells them apart may be missing. Equal entries are not always repeated. The whole screen tested about 360,000 compounds, of which about 3,700 (1%) were called active. The sample holds actives, similar compounds and a random draw of the others, so the mix is not that of the screen. Rule as the data show it: active = activation above about 30%; inactive = the rest. Where a structure was tested more than once in an assay, its records may differ in their call.

The molecules below were run against D(1A) dopamine receptor (Homo sapiens) (UniProt P21728) (assay: Allosteric Agonists of the Human D1 Dopamine Receptor: qHTS). Settings: HEK293 T-REx D1 cells, calcium flux, agonist mode; at 2 µM; stronger effect = higher value.
D(1A) dopamine receptor (Homo sapiens), sequence (P21728 whole entry, looked up): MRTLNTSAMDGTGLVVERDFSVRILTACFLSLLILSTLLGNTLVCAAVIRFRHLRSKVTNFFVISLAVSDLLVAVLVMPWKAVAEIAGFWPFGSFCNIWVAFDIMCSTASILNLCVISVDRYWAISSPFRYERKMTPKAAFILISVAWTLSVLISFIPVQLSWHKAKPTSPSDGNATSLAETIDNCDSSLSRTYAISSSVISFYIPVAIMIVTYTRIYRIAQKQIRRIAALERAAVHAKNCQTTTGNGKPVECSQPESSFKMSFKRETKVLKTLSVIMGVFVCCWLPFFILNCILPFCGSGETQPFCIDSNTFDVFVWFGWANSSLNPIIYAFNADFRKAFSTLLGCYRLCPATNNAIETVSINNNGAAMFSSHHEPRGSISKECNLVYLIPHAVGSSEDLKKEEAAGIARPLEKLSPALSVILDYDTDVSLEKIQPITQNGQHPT
Procedure, shortened: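 Agonism was scored from calcium flux recorded over 180 s (1 read/s) after pintool compound addition, following a 10-cycle baseline. Cells were inducible force-coupled HEK293 TREx D1, plated overnight at 30 C and loaded with no-wash calcium dye.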
Also: 0% is about no effect.

| SMILES | activation |
| --- | --- |
| CCOC(=O)c1cc(-c2ccccc2)n(CCC(=O)Nc2ccccc2CC)c1C | 5.65% (inactive) |
| CCOc1ccccc1CNC(=O)C1CCCN(S(=O)(=O)c2ccc3c(ccn3C)c2)C1 (stereo unspecified) | 4.08% (inactive) |
| CCCN(C(=O)Cn1cc(S(=O)(=O)N2CCN(c3ccccc3F)CC2)c2ccccc2c1=O)c1cccc(C)c1 | 5.13% (inactive) |
| COc1ccc(NC(=O)Nc2cccc(-c3noc(C)n3)c2)cc1 | -0.581% (inactive) |
| CCc1ccccc1NC(=O)Cn1c(=O)n(CC2CCC(C(=O)NCCc3ccccc3)CC2)c(=O)c2ccccc21 (stereo unspecified) | -1.58% (inactive) |
| CCOC(=O)c1c(NC(C)=O)c2c3c(sc2n1Cc1c(C)cc(C)cc1C)CCCC3 | 1.79% (inactive) |
| COc1ccc(S(=O)(=O)NCc2cccn2Cc2cccc(C)c2)cc1 | 23.9% (inactive) |
| Cc1ccc(N(C)C(=O)C2CCN(S(=O)(=O)c3ccc4c(c3)CCCN4C(=O)C3CCC3)CC2)cc1 | 5.77% (inactive) |
| C#CC(C)(CC)NC(=O)Cn1nnc(-c2ccc(OCc3c(F)cccc3Cl)cc2)n1 (stereo unspecified) | 3.62% (inactive) |
| Cc1c(NC(=O)c2cc(=O)c3ccccc3o2)c(=O)n(-c2ccccc2)n1C | -0.0323% (inactive) |
| Cc1cccc(NC(=O)CN(c2ccc(C(C)C)cc2)S(=O)(=O)c2c(C)nn(C)c2C)c1C | 3.58% (inactive) |
| CC1(c2ccc3ccccc3c2)NC(=O)N(CC(N)=O)C1=O (stereo unspecified) | 3.93% (inactive) |
| Cc1cc(C)c(NC(=O)C[N+](C)(C)CC(O)COc2cccc3ccccc23)c(C)c1 (stereo unspecified) | 62.2% (active) |
| O=C(NCCCN1CCOCC1)c1ccc2c(c1)N(Cc1cccc(F)c1)C(=O)c1ccccc1S2 | 37.5% (active) |
| COc1ccc(N2CCN(c3cc(C)nc4nncn34)CC2)cc1 | 5.83% (inactive) |
| CSc1ncc(Cl)c(C(=O)Nc2ccc(S(=O)(=O)N3CCCC(C)C3)cc2)n1 (stereo unspecified) | 3.25% (inactive) |
| O=C(C1CCC(Cn2c(=O)c3sccc3n(Cc3ccccc3F)c2=O)CC1)N1CCCCC1 (stereo unspecified) | 1.57% (inactive) |
| Cn1nnc(NC(=S)NC(=O)c2ccccc2)n1 | 4.22% (inactive) |
| COc1ccc(NC(=O)CN2CCCN(Cc3ccccc3)S2(=O)=O)cc1 | -2.31% (inactive) |
| COc1ccc(-c2onc3ccc(C(C)=O)cc23)cc1 | 68% (active) |
| CCOC(=O)C1CCN(Cc2ccc(-c3ccccc3)cc2)CC1 | 5.56% (inactive) |
| CC(=O)c1cc(NC(=O)c2ccccc2)c(=O)oc1/C=C/N(C)C | 30.3% (active) |
| COc1cccc(-c2ccc3c(c2)S(=O)(=O)c2cccc(C(=O)O)c2C3=O)c1OC | 0.629% (inactive) |

| SMILES | activation |
| --- | --- |
| COC(=O)c1ccc(NC(=O)c2cc(S(=O)(=O)N3CCC(C)CC3)cn2C)cc1 | 6.51% (inactive) |
| CCOc1ccc(S(=O)(=O)Nc2cccc(C(=O)NCC3(N4CCCCC4)CCCCC3)c2)cc1 | 5.67% (inactive) |
| Cc1nn(CCOc2ccccc2)c(=O)n1-c1ccccc1F | 1.91% (inactive) |
| Cc1c(CCOC(=O)c2cc([N+](=O)[O-])ccc2Cl)sc[n+]1CCCCS(=O)(=O)[O-] | 2.52% (inactive) |
| Fc1cccc(-n2ncc3c2ncn2nc(-c4ccccc4Cl)nc32)c1 | -0.538% (inactive) |
| Oc1c(Cl)cc(Cl)c(Cl)c1Cc1c(O)c(Cl)cc(Cl)c1Cl | 33.5% (active) |
| Cc1c(NC(=S)NCc2ccc(F)cc2)cccc1[N+](=O)[O-] | 31.7% (active) |
| Cc1cccc(NC(=O)c2ccc3nc(C(C)C)oc3c2)c1C | 2.14% (inactive) |
| COc1ccc(Cl)cc1NC(=O)CSc1nc(=O)[nH]c2c1CCCC2 | 6.85% (inactive) |
| CCOc1ccc2nc(N3CCCN(C(=O)Nc4ccccc4C)CC3)c(C#N)cc2c1 | 32.7% (active) |
| COc1ccccc1OCCNCC(O)COc1cccc2[nH]c3ccccc3c12 (stereo unspecified) | 17.7% (inactive) and 34% (active) |
| CCc1ccc(CNCc2c(C(=O)O)n(Cc3ccc(F)cc3Cl)c3cc(OC)ccc23)cc1 | 0.499% (inactive) |
| O=C(CCN1C(=O)COc2ccccc21)NCCCN1CCN(c2ccc(F)cc2)CC1 | -0.0538% (inactive) |
| Cc1ccc(-c2nn(-c3ccccc3)cc2/C=C2\SC(=S)N(CCCCCC(=O)O)C2=O)o1 | 44.7% (active) |
| CN(C)CCCNC(=O)/C=C/c1ccc(OCc2c(F)cccc2Cl)cc1 | 20.4% (inactive) |
| CCOC(=O)c1[nH]c(C)c(CCC(=O)NCc2ccccc2C)c1C | -0.942% (inactive) |
| Cc1ccc(O)c(NC(=O)c2cc(-c3ccc(F)cc3)no2)c1 | -1.3% (inactive) |
| COc1cc(C(=S)NCc2ccccc2)cc(Br)c1O | 1.7% (inactive) |
| Nc1ccccc1Sc1cc(Cl)nnc1Cl | 0.62% (inactive) |
| CCOc1ccc(CNC(=O)C2CCCN(S(=O)(=O)N(CC)c3ccc(OCC)cc3)C2)cc1 (stereo unspecified) | -0.432% (inactive) |
| Cc1ccc(CN2CCC(CNC(=O)c3cnn(-c4ccccc4Cl)c3C3CCN(C(=O)OC(C)(C)C)CC3)CC2)cc1 | 27.5% (inactive) |
| Cc1ccc(Cl)cc1NC(=O)C(C)n1nnc2sc(-c3ccccc3)cc2c1=O (stereo unspecified) | -0.45% (inactive) |
| COCC(C)NS(=O)(=O)c1ccc(N2CCCCS2(=O)=O)cc1 (stereo unspecified) | 3.35% (inactive) |
